# High-throughput results: PubChem BioAssay, National Center for Advancing Translational Sciences (NCATS)
# In the library only some 5.7% were active in any assay of this set; here they are far more common.
# Nrf2 block: blocks Nrf2 signaling | A549 ARE-Fluc reporter, luciferase luminescence, 18-24 h | Potency, µM (highest dose often 46 µM), for inactives: top-dose activity change, negative = inhibition, most hits filed as inhibitors | 360,000 compounds, 2.1% hits | AID 504444; further: potency means the concentration at half of the fitted maximal effect; nearly all actives have a fitted effect of over 60% in size
#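 Nrf2 activity is the BugLite luminescence, read 15 min after reagent at room temperature, following CellTiter-Fluor cytotoxicity readout (30 min, 37C). Compound titrations were applied for 18-24 h to 5000 A549 ARE_Fluc cells/well in 5% FBS OPTI-MEM.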
# A549 tox: A549 cytotoxicity, counter-screen for Nrf2 inhibitors; A549 ARE-Fluc cells, CellTiter-Fluor viability, 18-24 h; Potency, µM (highest dose often 46 µM), for inactives: at the highest dose activity change, negative = cytotoxicity, hits mostly inhibitors; 390,000 compounds, 0.16% hits; AID 504648; further: potency means the concentration at half of the fitted maximal effect
#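 Cytotoxicity counterscreen: CellTiter-Fluor fluorescence was measured in A549 ARE_Fluc cells after 18-24 h of compound exposure in a concentration series. The subsequent BugLite luminescent read reports ARE-luciferase activity.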
# KB-3-1 cytotox: KB-3-1 parental cell cytotoxicity; KB-3-1 viability, CellTiter-Glo ATP luminescence, 72 h; Potency, µM (highest dose often 46.1 µM), hits mostly cytotoxic; 400,000 compounds, 1.4% hits; AID 1347075; further: potency means the concentration at half of the fitted maximal effect; nearly all actives have a fitted effect of over 60% in size
#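 Cytotoxicity in the drug-sensitive parental line KB-3-1 was scored as loss of CellTiter-Glo luminescence following 72 h incubation with compound. Values come from curve fitting of normalized concentration-response data.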
# Giardia kill: kills Giardia lamblia; AID 540267; activity change, % at 7.66 µM, hits read low; 340,000 compounds, 0.15% hits; Giardia lamblia trophozoite viability; in the data active means activity change below about -80%; inconclusive means between about -30% and that limit;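 further: parasites exposed to compound for two days anaerobically before the ATP read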
#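 ATP-content bioluminescence gauges trophozoite survival. Cells (100/well) receive compound and incubate anaerobically for 48 hrs at 37 deg C; detection reagent follows for 15-30 min at room temperature.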
# PI4K2A block: blocks human PI4K2A kinase activity; purified PI4K2A, ADP-Glo luminescence, 1 h; hits give low values; 420,000 compounds, 0.13% hits; Q9BTU6; activity change, negative = inhibition, % at 76.9 µM; in the data active means activity change below about -50%; inconclusive means mostly about -30% to -49%;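 further: -100% = wells without enzyme as full effect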
# Target sequence (Q9BTU6 whole entry, looked up): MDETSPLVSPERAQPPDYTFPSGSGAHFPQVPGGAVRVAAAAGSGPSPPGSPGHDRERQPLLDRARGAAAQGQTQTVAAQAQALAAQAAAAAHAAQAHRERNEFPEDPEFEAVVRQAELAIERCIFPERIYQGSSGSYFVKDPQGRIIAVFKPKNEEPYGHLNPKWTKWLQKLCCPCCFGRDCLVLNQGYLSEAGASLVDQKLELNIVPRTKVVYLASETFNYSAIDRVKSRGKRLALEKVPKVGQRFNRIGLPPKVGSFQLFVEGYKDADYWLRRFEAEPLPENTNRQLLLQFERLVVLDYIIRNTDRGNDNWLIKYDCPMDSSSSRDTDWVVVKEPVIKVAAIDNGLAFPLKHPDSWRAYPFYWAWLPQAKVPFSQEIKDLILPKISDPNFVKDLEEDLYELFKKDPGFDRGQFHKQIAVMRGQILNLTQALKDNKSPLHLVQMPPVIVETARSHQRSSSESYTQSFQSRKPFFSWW
#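 Compounds are screened against recombinant PI4K2A using PI as substrate and ATP, the latter dispensed at 300 microM. Reactions run one hour at ambient temperature before ADP-Glo detection; full inhibition defined by wells lacking enzyme.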
# KB-V1 cytotox: kills drug-selected multidrug resistant KB-V1 cells; KB-V1 MDR cells viability, CellTiter-Glo, 72 h; Potency, µM (highest dose often 46.1 µM), most hits filed as cytotoxic; 400,000 compounds, 3.4% hits; further: potency means the concentration at half of the fitted maximal effect; nearly all actives have a fitted effect of over 60% in size
#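 Cytotoxicity toward P-gp-expressing KB-V1 cells was determined as loss of CellTiter-Glo luminescence after 72 h at 37 degrees C. Compounds were tested in quantitative HTS format across a concentration range, with curves fitted to normalized data.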
# An asterisk follows results filed as active; i = inactive; ? = inconclusive; . = not tested or not shown; ! = a repeat was not active. Unless noted, the call rests on the fitted dose curve; in most records, active means well fitted curve in the direction sought with a large enough effect; inconclusive means small, poorly fitted or top-dose-only effect, or another doubt; inactive means no such curve, though single readings can be large; an effect the other way counts as inactive or inconclusive. Unless noted, on the % scale 0 is the no-effect control and ±100 the full control effect.
SMILES,Nrf2 block,A549 tox,KB-3-1 cytotox,Giardia kill,PI4K2A block,KB-V1 cytotox
CN1CCc2c(sc3c2C(=O)NC(c2ccco2)N3)C1 (stereo not given),11%,12%,i,14,-12,i
CN(C)C(=S)NC(=S)Nc1ccc2ccccc2c1,?,-2%,?,-2,-4,18µM*
CCn1c(SCc2nc(-c3ccccc3)no2)nnc1-c1cccs1,?,.,i,6,3,i
CC(C)(O)CN(C(=O)C(c1ccccc1)c1ccccc1)C1CCCCC1,0%,-11%,i,-2,5,13µM*
CCCCNc1c(-c2ccc(SC(C)CC)cc2)nc2ccccn12 (stereo not given),21%,-7%,18µM*!,-14,-26,13µM*!
O=C(Nc1ccccc1)N1CCCN(c2nccc(C(F)(F)F)n2)CC1,-8%,-5%,i,7,2,i
O=c1cc(-c2ccccc2F)oc2ccccc12,19%,-6%,i,-1,1,?
COc1ccc2c(Sc3ccc(Cl)cc3)c(C(=O)N3CCCCC3)[nH]c2c1,21µM*,-9%,i,.,4,i
CCCC(=O)O[C@]1(C(=O)COC(=O)CC)CC[C@H]2[C@@H]3CCC4=CC(=O)CC[C@]4(C)[C@H]3[C@@H](O)C[C@@]21C,.,.,.,.,i,.
COC(=O)[C@]12C[C@H](CC(=O)NCCc3ccccc3OC)C(=O)N(Cc3ccc(Cl)cc3Cl)C1=C[C@H](COCc1ccccc1)O[C@@H]2C,.,.,.,.,-2,.
CC1CCN(c2ccc(S(=O)(=O)NC3=NCCCCC3)cc2[N+](=O)[O-])CC1,?,-16%,?,5,5,21µM*
O=[N+]([O-])c1cc2cccnc2c2ncccc12,-27%,-8%,0.12µM*,-88*,-6,i
CCCSC1=N/C(=C/c2ccsc2)C(=O)N1c1ccccc1,-2%,7%,i,5,6,i
O=C(Nc1sc2c(c1C(=O)O)CCCC2)c1cccs1,?,?,?,1,-7,i
C=CCN1C(C(=O)c2ccccc2)=C(OC(=O)COc2ccccc2)c2ccccc2S1(=O)=O,?,?,?,-15,3,12µM*
NC(=O)c1cc2c3ccccc3ccn2c1-c1ccccc1,12%,-10%,1.2µM*,-5,-3,0.65µM*
COc1ccccc1CNC(=O)CSc1nc(-c2ccc(OC)c(OC)c2)cc(C(F)(F)F)n1,-12%,-13%,.,.,-5,.
CC12CCC(=O)C=C1CCC1C2C(=O)CC2(C)C1CCC2(O)C(=O)CO (stereo not given),6%,1%,i,-3,5,i
CC(=NNC(=S)N1CCN(c2ccccn2)CC1)c1ccccn1,-4%,-4%,i,-21,-3,7.3µM*
CCCc1cc(=O)[nH]c(SCC(=O)N2N=C(c3ccc(Cl)cc3)CC2c2ccco2)n1 (stereo not given),13%,-4%,?,14,5,21µM*
COc1ccc(CN(C(=S)Nc2ccccc2)C2CC(=O)N(c3ccccc3)C2=O)cc1 (stereo not given),-12%,-7%,i,-21,5,4.6µM*
CCn1c(Cc2cccs2)nnc1SCC(=O)Nc1cccc2ccccc12,.,.,.,.,1,.
Cc1ccc(-n2c(C)cc(C(=O)COC(=O)c3ccc[nH]c3=O)c2C)cc1,?,0%,i,?,-3,18µM*
O=C(CNc1ccc(Br)cc1)Nc1ccc(S(=O)(=O)N2CCCC2)cc1,-20%,-5%,i,8,-3,?
C/C=C/c1ccccc1OCCCN1CCC(C(O)(c2ccccc2)c2ccccc2)CC1,.,.,.,.,-4,.
SMILES,Nrf2 block,A549 tox,KB-3-1 cytotox,Giardia kill,PI4K2A block,KB-V1 cytotox
O=C(Nc1nnc(COc2ccc(Cl)cc2)s1)c1ccc([N+](=O)[O-])cc1,.,3%,i,0,-1,?
CCNc1ccc(/C=C2\C=Cc3ccccc32)cc1,.,.,i,.,.,i
CCOC(=O)C(C(=O)OCC)N(Cc1cc(OC)ccc1OC)C(=O)C1CC(CO[Si](C)(C)C(C)(C)C)=CN1C(=O)OC(C)(C)C (stereo not given),2%,-3%,.,-5,.,.
O=C1/C(=C/c2cccs2)SC(=S)N1c1ccccc1,10µM*,?,i,-4,-11,i
C[C@H]1Cn2nncc2Cn2c3ccccc3c(=O)n21,.,.,.,.,2,.
COc1ccc2nc(N3C(=O)CNC3=S)sc2c1,?,0%,?,-5,-2,5.8µM*
Cc1ccc(C2=NS(=O)(=O)N(C)C(C(=O)Nc3ccc(F)cc3F)=C2)cc1,?,-8%,i,5,4,i
O=C(Nc1ccncc1)c1cccc(S(=O)(=O)N2CCOCC2)c1,-19%,-4%,i,6,2,i
C=CCNc1nc(-c2ccccc2)c(C(=O)OCC)cc1C#N,?,-24%,10µM*,21,2,?
Cc1nnc(SC(C)C(=O)Nc2ccc(S(=O)(=O)N3CCCCCC3)cc2)s1 (stereo not given),-15%,-1%,i,4,1,16µM*
CCC(=O)Nc1cccc(C2=NOC3(C2)C[C@@H](C(N)=O)N(C(=O)c2ccccc2C(=O)c2ccccc2)C3)c1 (stereo not given in full),3%,3%,i,-6,2,i
Cc1cc(C(=O)CN2CCN(CC(=O)Nc3ccc(F)cc3)CC2)c(C)n1C1CC1,4%,-5%,i,6,0,?
CCCCN1C(=O)c2ccc(C(=O)Nc3cccc(C)c3C)cc2C1=O,5%,2%,i,-12,-1,i
c1ccc(CNc2ncnc3sccc23)cc1,10%,-6%,i,6,-5,i
Cc1ccc(-c2csc(NC(=O)CCNC(=O)c3ccc(Cl)cc3)n2)cc1,3%,-1%,i,-15,0,i
Cc1ccc(C(=O)Nc2ccc3nc(SCC(=O)N4CCCc5ccccc54)sc3c2)cc1,?,-16%,.,.,0,.
N#C/C(=C\c1cccc([N+](=O)[O-])c1)c1nnc2n1CCCCC2,1%,-1%,i,16,13,i
COc1ccccc1NC(=O)Nc1cccc(C)n1,1%,6%,21µM*,24,-3,?
Cn1c(CCNC(=O)c2ccccc2)nc2cc(NC(=O)c3ccco3)ccc21,21%,-1%,?,12,-1,16µM*
CC/C(=N\NC(=O)c1c[nH]c2ccccc12)c1cccs1,?,0%,i,-2,-4,16µM*
